Measurements published in PubChem BioAssay (NCI).
The panel holds about 79,000 compounds, 15% with a hit somewhere; the sample as a whole holds those more often. Active and inactive are the calls of the source. No stated cut-off is given here; in the data, active means growth inhibition above about 70%; inactive means the rest.

Key:
[1] = NCI Yeast Anticancer Drug Screen. Data for the rad50 strain (AID 155);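 further: 0% = growth of vehicle-only cultures of the same strain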; details: S. cerevisiae rad50 strain growth inhibition; at 50.0 µM; active compounds read high
Method in brief: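 Inhibition values express reduced yeast growth in compound-treated cultures relative to vehicle-treated controls.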

[2] = NCI Yeast Anticancer Drug Screen. Data for the mec2-1 strain (AID 157); details: S. cerevisiae mec2-1 strain, at 50.0 µM, active compounds read high
Method in brief: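 Cells of the genetically defined mec2-1 yeast strain are incubated with test compound. Inhibition of growth is calculated against vehicle-treated controls.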

[3] = NCI Yeast Anticancer Drug Screen. Data for the sgs1 mgt1 strain (AID 161);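 further: 0% = growth of cultures given vehicle only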; details: S. cerevisiae sgs1 mgt1 strain, at 50.0 µM, active compounds read high
Method in brief: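 Genetically altered yeast, compound exposure, growth inhibition relative to vehicle.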

[4] = NCI Yeast Anticancer Drug Screen. Data for the cln2 rad14 strain (AID 165);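 further: 0% = growth equal to vehicle treated cultures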; details: S. cerevisiae cln2 rad14 strain, at 50.0 µM, active compounds read high
Method in brief: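 The screen exposed genetically defined yeast (cln2 rad14) to test compounds and scored growth inhibition relative to vehicle-treated controls.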

[5] = NCI Yeast Anticancer Drug Screen. Data for the bub3 strain (AID 167); details: S. cerevisiae bub3 mutant strain, at 50.0 µM, active compounds read high
Method in brief: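 Steps: expose the mutant yeast strain to compound; grow alongside vehicle-treated cultures; measure growth; express inhibition against the vehicle cultures.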

[6] = NCI Yeast Anticancer Drug Screen. Data for the mlh1 rad18 strain (AID 175); details: S. cerevisiae mlh1 rad18 strain growth inhibition; at 50.0 µM; active compounds read high
Method in brief: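 Compound-treated yeast growth, normalised to vehicle controls. Strain bears defined DNA repair mutations.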

SMILES	growth inhibition [1]	growth inhibition [2]	growth inhibition [3]	growth inhibition [4]	growth inhibition [5]	growth inhibition [6]
CCO[Si](C)(CCC#N)OCC	6.05% (inactive)	-64% (inactive)	-12.7% (inactive)	30.9% (inactive)	-31.6% (inactive)	4.75% (inactive)
C/C(C(=O)O)=C1\N=C(N)NC1=O	-3.25% (inactive)	-2.9% (inactive)	-5.5% (inactive)	-36.9% (inactive)	-17.9% (inactive)	-14.4% (inactive)
CCOc1ccccc1NC(=O)C(=O)C(c1ccccc1)S(=O)(=O)Cc1ccccc1 (stereo not given)	-1% (inactive)	-12.5% (inactive)	-10.1% (inactive)	5.45% (inactive)	-7.35% (inactive)	-1.5% (inactive)
COC(=O)C1OCOC2C(CO)OCOC12 (stereo not given)	6.8% (inactive)	23.1% (inactive)	-1.5% (inactive)	-49.4% (inactive)	2.8% (inactive)	-7.85% (inactive)
COc1ccc(-c2onc3ccc(Cl)cc23)cc1	-9.1% (inactive)	4.1% (inactive)	17.4% (inactive)	-63.5% (inactive)	7.35% (inactive)	21.4% (inactive)
C/C(CCc1ccccc1Br)=N/NC(N)=O	-11.1% (inactive)	-0.9% (inactive)	-8.55% (inactive)	-34.4% (inactive)	2.6% (inactive)	-11.3% (inactive)
COC(=O)c1ccc2cc1Nc1c(C#N)cnc(=S)n1-2	-2.3% (inactive)	13.4% (inactive)	11.2% (inactive)	23.1% (inactive)	14.5% (inactive)	18.1% (inactive)
O=P(c1ccccc1)(c1ccccc1)c1ccccc1OCCCO	8.3% (inactive)	3.2% (inactive)	4.35% (inactive)	24.8% (inactive)	4.4% (inactive)	3.15% (inactive)
CC(=O)Nc1ccc2c(c1)Cc1c(F)cc(F)cc1-2	35.9% (inactive)	-9% (inactive)	19.6% (inactive)	16.1% (inactive)	21.9% (inactive)	39.8% (inactive)
O=C1CCC(N2C(=O)C3C4CCC(O4)C3C2=O)C(=O)O1 (stereo not given)	12.9% (inactive)	3% (inactive)	13.9% (inactive)	13.8% (inactive)	13.8% (inactive)	7.85% (inactive)
CCOC(=O)N1C=Cc2ccccc2C1C(=N)N (stereo not given)	-20.2% (inactive)	-12.3% (inactive)	-11% (inactive)	-7.7% (inactive)	-6.3% (inactive)	-13.6% (inactive)
O=C(Nc1ccccc1F)C(c1ccccc1)c1ccccc1	14.8% (inactive)	8.95% (inactive)	3.25% (inactive)	-1.45% (inactive)	11.8% (inactive)	4% (inactive)
CCOc1ccc(C(=O)CCC(=O)Nc2ccc(Br)cc2)cc1	13.1% (inactive)	5.8% (inactive)	13.1% (inactive)	-7.3% (inactive)	8.75% (inactive)	20.4% (inactive)
Cc1oc2nc(N(C)C)n3nnnc3c2c1C	-0.35% (inactive)	-8.5% (inactive)	-6.15% (inactive)	-4.1% (inactive)	25.3% (inactive)	-14.4% (inactive)
CCc1nnc(CC)n1NC(=O)Nc1ccc(C)cc1	-5.1% (inactive)	-14.5% (inactive)	-3.75% (inactive)	7.05% (inactive)	-7.65% (inactive)	1.25% (inactive)
CC1=C(C(=O)Nc2ccc(Cl)c(C(=O)OC(C)C)c2)SCCO1	44.9% (inactive)	7.35% (inactive)	5.15% (inactive)	4.05% (inactive)	25.4% (inactive)	0.45% (inactive)
Cc1cccc(C)c1NC(=O)Nc1ccc(C(=O)O)cc1	-8.6% (inactive)	31.7% (inactive)	2.5% (inactive)	-15.8% (inactive)	22.6% (inactive)	11.4% (inactive)
CNc1ccc(OC)cc1S(=O)(=O)c1ccccc1[N+](=O)[O-]	2.25% (inactive)	-35.4% (inactive)	35.6% (inactive)	18.7% (inactive)	4.75% (inactive)	-22.2% (inactive)

SMILES	growth inhibition [1]	growth inhibition [2]	growth inhibition [3]	growth inhibition [4]	growth inhibition [5]	growth inhibition [6]
O=C1C2C3CCC(C3)C2C(=O)C2C3CCC(C3)C12 (stereo not given)	-1.6% (inactive)	-12.7% (inactive)	-9.95% (inactive)	-8.45% (inactive)	8.75% (inactive)	6.65% (inactive)
CN1CCN(C(=S)C(O)(c2ccccc2)c2ccccc2)CC1	1.75% (inactive)	-1.85% (inactive)	-2.35% (inactive)	1.45% (inactive)	16.1% (inactive)	-8.6% (inactive)
CO/N=C1/c2sccc2[C@H](NC(=O)C(Cc2ccccc2)NC(=O)OC(C)(C)C)[C@@H]1O (stereo not given in full)	-18.2% (inactive)	-13.1% (inactive)	-14% (inactive)	-11.9% (inactive)	-2.35% (inactive)	13.7% (inactive)
O=C(c1ccccc1)C(O)(c1ccccc1)c1ccccc1	37.5% (inactive)	-18.2% (inactive)	3.8% (inactive)	-31.1% (inactive)	22.1% (inactive)	0.8% (inactive)
CC(C)C(NC(=O)C(=O)c1c[nH]c2ccc(Cl)cc12)C(=O)O (stereo not given)	-28.9% (inactive)	-9.55% (inactive)	-5.7% (inactive)	-10% (inactive)	-10.2% (inactive)	-1.95% (inactive)
COc1cc(C2CC=CCC2C(=O)O)cc(OC)c1OC (stereo not given)	-13.6% (inactive)	2.4% (inactive)	-0.65% (inactive)	7.95% (inactive)	-0.25% (inactive)	0.9% (inactive)
CNC1=C(Sc2ccc(C)cc2)C(=O)c2ccccc2C1=O	-4.9% (inactive)	1.8% (inactive)	5.4% (inactive)	-0.45% (inactive)	-9.05% (inactive)	-8.7% (inactive)
CC[Si](/C=C(/C)C(C)(C)C)(CC)CC	0.9% (inactive)	-21.9% (inactive)	-7.05% (inactive)	-34.1% (inactive)	-8.05% (inactive)	-5.1% (inactive)
CCOC(=O)C(Cc1ccc(OC)c(C)c1)(NC(C)=O)C(=O)OCC	-0.3% (inactive)	5.1% (inactive)	-3.45% (inactive)	-14.2% (inactive)	3.85% (inactive)	6.4% (inactive)
CCOC(=O)N1CCN(P(=O)(Nc2ccc3nc(NC(=O)OC)[nH]c3c2)Oc2ccccc2)CC1 (stereo not given)	-38.5% (inactive)	-6.9% (inactive)	0.55% (inactive)	-9.4% (inactive)	-9.65% (inactive)	-37.1% (inactive)
CN=c1ncc2nc(-c3ccccc3)c(-c3ccccc3)n(C)c-2n1	-8.2% (inactive)	-5.9% (inactive)	-7.45% (inactive)	-42% (inactive)	-3.85% (inactive)	-24.4% (inactive)
CC(C)Oc1c(O)c2c3c(oc(=O)n3C=CC2c2ccccc2)c1OC(C)C (stereo not given)	86.8% (active)	86.9% (active)	88.2% (active)	86.6% (active)	85.5% (active)	82.3% (active)
Cc1cccc(/C=C/C(=O)C(C)CN(C)C)c1 (stereo not given)	41.4% (inactive)	15.6% (inactive)	63% (inactive)	30.4% (inactive)	28.6% (inactive)	39.5% (inactive)
O=C(CCCCl)c1ccccc1	0.75% (inactive)	-4% (inactive)	-18.1% (inactive)	2.35% (inactive)	-7.1% (inactive)	-2.6% (inactive)
Cc1ccccc1N=CC(C=O)[N+](=O)[O-] (stereo not given)	-1.65% (inactive)	-9.8% (inactive)	0.95% (inactive)	4.1% (inactive)	-4.7% (inactive)	-5.65% (inactive)
CC(=O)c1ccc(C)cc1C	27.9% (inactive)	4.35% (inactive)	15.3% (inactive)	2.65% (inactive)	15.4% (inactive)	2.95% (inactive)
O=C(O)CSc1nc2cc(Cl)c(Cl)cc2[nH]1	-9.75% (inactive)	-6.75% (inactive)	1.35% (inactive)	-10.4% (inactive)	13.1% (inactive)	-7.55% (inactive)
